High-throughput results: PubChem BioAssay, several laboratories
Sa RN4220 lethal = kills Staphylococcus aureus RN4220. 330,000 tested, 0.33% active. inhibition, % (concentration not given with the values). S. aureus RN4220 growth, OD600, 16 h; in the data active = inhibition above about 85%;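 note: plate controls were untreated cells for no effect and reference antibiotic for full effect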
PrPC surface inh = reduces human prion protein on the cell surface | P04156 | cell surface PrPC, TR-FRET read-out | inhibition, % at 13.8 µM | 370,000 tested, 0.43% active | AID 720596; in the data active = inhibition above about 24%; note: 0% = median of the test wells and 100% = reference compound wells
PrP UTR inh = inhibition of PrP 5' UTR reporter expression; cell-based PrP 5' UTR mRNA reporter, plate reader; inhibition, % (test concentration not listed); 340,000 tested, 0.35% active; in the data active = inhibition above about 52%; note: 0 = median of the neutral control wells
PfHsp40 rescue = rescue of PfHsp40-mediated yeast toxicity; 340,000 tested, 0.68% active; S. cerevisiae expressing PfHsp40, growth rescue, ATP luminescence; growth rescue, % at 12.5 µM; AID 504582; in the data active = growth rescue above about 28%, passing the limit was not always enough;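 note: yeast W303a lacking pdr1 and pdr3 grown in galactose medium; growth measured after three days at 30 °C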
CCHF vOTU inh-1 = CCHFV vOTU protease inhibition; Pep-AMC fluorescence; inhibition, % at 11.5 µM; 370,000 tested, 0.55% active; note: 0% = vehicle wells with enzyme and 100% = no enzyme wells
ugtP null kill = kills S. aureus RN4220 lacking UgtP; S. aureus RN4220 ugtP deletion, OD600 growth, 16 h; growth inhibition, % (concentration not given with the values); 330,000 tested, 0.54% active; AID 1259309; in the data active = growth inhibition above about 68%;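 note: plate controls were untreated wells for no effect and antibiotic for full effect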
CCHF vOTU inh-2 = CCHFV vOTU protease inhibition, confirmation | inhibition, % at 11.5 µM | Recombinant CCHFV vOTU, Pep-AMC fluorescence | shares compounds with CCHF vOTU inh-1 | 1,900 tested, 17% active
An asterisk follows results filed as active; ? = inconclusive; . = no result shown. This is a sample that favours compounds with a hit; in the whole collection about 2.1% have one here. Cut-off read from the data, not from the text of the source, unless noted: active = inhibition above about 30%; inactive = the rest.

SMILES	Sa RN4220 lethal	PrPC surface inh	PrP UTR inh	PfHsp40 rescue	CCHF vOTU inh-1	ugtP null kill	CCHF vOTU inh-2
CCCCCCSc1ccc(C2N[C@@](Cc3ccccc3)(C(=O)OC)C3C(=O)N(C)C(=O)C23)cc1 (stereo partly drawn)	1	.	.	.	.	-15	.
CCCCNC(=O)c1cccc(S(=O)(=O)N2CC3(C)CC2CC(C)(C)C3)c1 (stereo not drawn)	7	9	-7	3	31*	-1	14
CC1(C)CCC[C@@]2(C)C1CC[C@@]1(C)Oc3ccc(O)cc3CC21 (stereo partly drawn)	-9	.	.	.	.	82	.
CC(C)(C)c1ccc(C=NOCC(=O)NCc2ccc(F)cc2)cc1	-7	.	.	.	.	43	.
O=C(NN=Cc1ccc(Cl)cc1Cl)c1ccncc1	0	.	.	.	.	6	.
CN(C)S(=O)(=O)c1cccc(NC(=S)Nc2cccc3cnccc23)c1	5	-10	-10	0	40*	9	89*
CCCCOC(=O)CSc1nc2c(c(=O)[nH]c(=O)n2C)n1C/C=C(\C)Cl	2	0	3	-1	31*	3	-10
C#CCOCCOCCOCCNc1nc(N2CCN(C(=O)CCCCCCCCCCNC(=O)C(CCCCN)n3cc(CCCC(=O)O)nn3)CC2)nc(N2CCN(C(=O)CCCCCCCCCCNC(=O)C(C(C)O)n3cc(C)nn3)CC2)n1 (stereo not drawn)	8	.	.	.	.	3	.
N#Cc1cc([N+](=O)[O-])ccc1NC(=O)CSc1n[nH]c(=O)n1C1CC1	4	-36	-5	1	32*	0	-15
COc1ccc(NC(=S)Nc2ccc3nsnc3c2)cc1	1	-2	-25	0	118*	-11	100*
O=S(=O)(c1ccc2c(c1)OCCO2)N1CC2CC1CN2S(=O)(=O)c1c(F)cccc1F (stereo not drawn)	3	.	.	.	.	1	.
O=c1[nH]c(Nc2ccccc2)cc2cc(Br)ccc12	-2	0	-24	0	101*	3	98*
CCCCC[C@@H](C)N1C[C@@H](COCc2ccccc2)Oc2cc(N3CCC[C@H]3CO)ccc2S1(=O)=O	.	2	.	.	28	.	.
Cc1ccc([C@@H]2CC=C(C(=O)O)[C@H](c3ccc(Cl)cc3)N2S(=O)(=O)c2ccccc2C)cc1	16	4	0	?	33*	6	0
CC(C)c1ccc(OCC(=O)Nc2cccc(C(=O)Nc3ccccc3C(=O)O)c2)cc1	15	7	-38	15	31*	-1	-11
CCCCC[C@@H](C)N1C[C@H](COCc2ccccc2)Oc2cc(N3CCC[C@@H]3CO)ccc2S1(=O)=O	.	15	.	.	33*	.	17
CN1CC(=O)N2C3c4ccccc4OCC3C(c3ccccc3)[C@]2(C)C1=O (stereo partly drawn)	3	.	.	.	.	4	.
CCCN(CCC)C1CCc2ccc(O)cc2C1 (stereo not drawn)	3	6	-20	-2	7	4	.
Cc1cccc(COC[C@H](CC(C)C)N2CCN(C(=O)c3ccc(C(C)(C)C)cc3)CCC2=O)c1	.	8	.	.	30*	.	0
CC1=C(C(=O)N(C(C)C)C(C)C)CC(CC(=O)NCCCCc2ccccc2)C(=O)N1Cc1ccc(C(C)(C)C)cc1 (stereo not drawn)	.	13	.	.	35*	.	16
OCCCc1cn(Cc2ccccc2)c2ccccc12	2	6	-40	1	0	20	.
O=C(Cn1cc2c(n1)CCCCC2)N1CCCCC1	-1	4	-25	-1	-2	-6	.
Nc1c(C(=O)Nc2ccc3c(c2)OCCO3)nnn1Cc1ccc(Br)cc1	1	12	-91	1	31*	-1	-9
CC(N)=C(C#N)C(=O)COC(=O)c1cc(-c2cccc3ccccc23)nc2ccccc12	-2	.	.	.	.	-16	.
CCc1nnc(N/N=C/c2cccs2)n1N	.	-7	-58	-1	89*	.	-3
CC(=O)c1cccc(N(CC(=O)NC2CCCC2)C(=O)CNC(=O)c2cccs2)c1	1	5	-16	3	36*	7	-18
